# Measured values from PubChem BioAssay (NCI).
# About 83,000 compounds went through this panel and 20% of them were active in at least one assay; those are over-represented in the sample as a whole.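 Activity criterion: percent growth below 10, measured after cells in 96-well plates were exposed to a single compound concentration for 48 hours.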 Unmarked numbers belong to inactive results. The source made the active and inactive calls.
# Legend:
# Assay in all cases: NCI-60 one-dose screen, 48 h (100 = growth as untreated, 0 = no growth, -100 = all killed)
# Details in all cases: 10 µM unless noted
# NCI-H23 lung = test system: NCI-H23 lung
# NCI-H226 lung = test system: NCI-H226 lung
# NCI-H322M lung = test system: NCI-H322M lung
# HOP-62 NSCLC = test system: HOP-62 NSCLC
# NCI-H460 lung = test system: NCI-H460 lung
# HOP-92 NSCLC = test system: HOP-92 NSCLC
# NCI-H522 lung = test system: NCI-H522 lung
# A549/ATCC NSCLC = test system: A549/ATCC NSCLC
# 786-0 renal = test system: 786-0 renal
# COLO 205 colon = test system: COLO 205 colon
# DU-145 prostate = test system: DU-145 prostate
# K-562 leukemia = test system: K-562 leukemia
# MALME-3M melanoma = test system: MALME-3M melanoma
# MDA-MB-231 breast = test system: MDA-MB-231 breast
# RXF 393 renal = test system: RXF 393 renal
# SF-268 CNS = test system: SF-268 CNS
# SF-295 CNS = test system: SF-295 CNS
# SF-539 CNS = test system: SF-539 CNS
# UACC-257 melanoma = test system: UACC-257 melanoma
# M14 melanoma = test system: M14 melanoma
SMILES,growth (NCI-H23 lung) [%],growth (NCI-H226 lung) [%],growth (NCI-H322M lung) [%],growth (HOP-62 NSCLC) [%],growth (NCI-H460 lung) [%],growth (HOP-92 NSCLC) [%],growth (NCI-H522 lung),growth (A549/ATCC NSCLC) [%],growth (786-0 renal) [%],growth (COLO 205 colon),growth (DU-145 prostate) [%],growth (K-562 leukemia),growth (MALME-3M melanoma) [%],growth (MDA-MB-231 breast) [%],growth (RXF 393 renal) [%],growth (SF-268 CNS) [%],growth (SF-295 CNS) [%],growth (SF-539 CNS),growth (UACC-257 melanoma) [%],growth (M14 melanoma)
Cc1nc(C)c(C)nc1C,102,104,103,100,109,103,84.6%,86.6,96.9,119%,108,93.1%,102,108,120,105,107,104%,88.1,101%
COC(=O)/C=C1\SC(=Nc2cccc(Cl)c2)N(CCc2c[nH]c3ccccc23)C1=O,69.9,101,62,41.5,51.3,82.4,24.2%,48,60.6,12.1%,54.5,24.3%,45.9,39.5,44.8,49.5,55.1,69.9%,37.1,42.4%
COCCOC(=O)COc1ccc(OC)cc1,105,97.3,94.9,111,108,98.3,115%,99.2,109,115%,103,104%,97,98.1,104,102,99.5,104%,96.3,105%
C=C(C)[C@@H]1CC[C@]2(C(N)=O)CC[C@]3(C)[C@H](CC[C@@H]4[C@@]5(C)CCCNC(C)(C)[C@@H]5CC[C@]43C)[C@@H]12,76.4,86.3,101,91.4,64,65.4,84.4%,65,87.2,69.3%,92.4,7.26% (active),75,62.4,72.4,85.8,80.9,65.4%,57.6,86.8%
CN1CCN(C(=O)[C@@]2(C)CC[C@]3(C)CC[C@]4(C)C(=CC[C@@H]5[C@@]6(C)CC[C@H](OC(=O)c7cccnc7)C(C)(C)[C@@H]6CC[C@]54C)[C@@H]3C2)CC1,75.3,95.2,94.9,83.7,11.7,79.2,98.6%,69.8,13,68.3%,78.7,-24.1% (active),60.2,48.4,60.3,85.4,67.8,59.8%,58.6,80.7%
Oc1ccccc1-c1nc2c3ccccc3c3ccccc3c2o1,85.5,85.8,92.4,101,69.6,83.8,99.3%,90.9,99.2,85.7%,104,88.1%,91.9,81.7,109,89.8,115,105%,101,103%
Nc1c(C(=O)Nc2cccc3ccccc23)sc2nc3c(cc12)CCCCCC3,47.8,70.6,48.1,38.8,11.2,52.9,-37.1% (active),20.1,26.4,-2.61% (active),14.9,9.1% (active),75.9,39.3,21.8,45.6,23.7,-0.219% (active),68.8,3.04% (active)
